How the values were obtained:
Assay in all cases: yeast three-hybrid, YBZ-1, SC-Leu-His + 0.5 mM 3-AT, 4 days
Conditions in all cases: tags: N-Gal4 AD-HA kept; label: inside an RPR1-promoter hybrid RNA with tandem MS2 sites; ssRNA
PUM1 PUF domain R4-SPS = PUM1 PUF domain R4-SPS (Homo sapiens, UniProt Q14671 828-1176, N971S;H972P;Q975S)
Procedure, shortened: (§1)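 The interaction score is the logarithmic change in variant frequency from input to selection. It uses log2, with a pseudocount of 1 for absent variants, and frequencies came from PCR-amplified, Illumina-sequenced repeat regions. The libraries were Pumilio-1 PUF domains randomized at the three base-contacting residues per repeat, co-expressed with matching RNA elements in strain YBZ-1 (LexA–MS2 coat fusion, HIS3 reporter). Plating lasted four days on SC-Leu (input) or SC-Leu-His + 0.5 mM 3-AT (selection).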

PUM1 PUF domain R3-VWS = PUM1 PUF domain R3-VWS (Homo sapiens, UniProt Q14671 828-1176, C935V;R936W;Q939S)
Procedure, shortened: as §1

PUM1 PUF domain R3-EWG = PUM1 PUF domain R3-EWG (Homo sapiens, UniProt Q14671 828-1176, C935E;R936W;Q939G)
Procedure, shortened: as §1

PUM1 PUF domain R4-SPC = PUM1 PUF domain R4-SPC (Homo sapiens, UniProt Q14671 828-1176, N971S;H972P;Q975C)
Procedure, shortened: as §1

PUM1 PUF domain R5-KYY = PUM1 PUF domain R5-KYY (Homo sapiens, UniProt Q14671 828-1176, C1007K;R1008Y;Q1011Y)
Procedure, shortened: as §1

PUM1 PUF domain R2-AWW = PUM1 PUF domain R2-AWW (Homo sapiens, UniProt Q14671 828-1176, N899A;Y900W;Q903W)
Procedure, shortened: as §1

PUM1 PUF domain R7-RRF = PUM1 PUF domain R7-RRF (Homo sapiens, UniProt Q14671 828-1176, S1079R;N1080R;E1083F)
Procedure, shortened: as §1

PUM1 PUF domain R2-RKG = PUM1 PUF domain R2-RKG (Homo sapiens, UniProt Q14671 828-1176, N899R;Y900K;Q903G)
Procedure, shortened: as §1

PUM1 PUF domain R5-FNG = PUM1 PUF domain R5-FNG (Homo sapiens, UniProt Q14671 828-1176, C1007F;R1008N;Q1011G)
Procedure, shortened: as §1

PUM1 PUF domain R5-GNW = PUM1 PUF domain R5-GNW (Homo sapiens, UniProt Q14671 828-1176, C1007G;R1008N;Q1011W)
Procedure, shortened: as §1

Sequence of PUM1 PUF domain R3-EWG (Q14671 828-1176 C935E/R936W/Q939G): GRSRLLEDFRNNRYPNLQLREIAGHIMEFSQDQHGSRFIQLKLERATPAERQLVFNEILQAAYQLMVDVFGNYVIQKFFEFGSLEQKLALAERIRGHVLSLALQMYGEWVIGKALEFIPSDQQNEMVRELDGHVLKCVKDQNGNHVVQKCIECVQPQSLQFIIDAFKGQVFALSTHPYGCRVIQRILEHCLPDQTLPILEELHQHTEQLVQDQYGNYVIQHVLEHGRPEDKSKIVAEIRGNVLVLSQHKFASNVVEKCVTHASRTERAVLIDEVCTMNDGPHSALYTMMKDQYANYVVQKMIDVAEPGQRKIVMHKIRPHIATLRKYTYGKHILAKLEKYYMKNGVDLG
Sequence of PUM1 PUF domain R5-KYY (Q14671 828-1176 C1007K/R1008Y/Q1011Y): as the sequence (Q14671 828-1176 C935E/R936W/Q939G) above, with E108C, W109R, G112Q, C180K, R181Y, Q184Y counted along it
Sequence of PUM1 PUF domain R4-SPS (Q14671 828-1176 N971S/H972P/Q975S): as the sequence (Q14671 828-1176 C935E/R936W/Q939G) above, with E108C, W109R, G112Q, N144S, H145P, Q148S counted along it
Sequence of PUM1 PUF domain R2-AWW (Q14671 828-1176 N899A/Y900W/Q903W): as the sequence (Q14671 828-1176 C935E/R936W/Q939G) above, with N72A, Y73W, Q76W, E108C, W109R, G112Q counted along it
Sequence of PUM1 PUF domain R7-RRF (Q14671 828-1176 S1079R/N1080R/E1083F): as the sequence (Q14671 828-1176 C935E/R936W/Q939G) above, with E108C, W109R, G112Q, S252R, N253R, E256F counted along it
Sequence of PUM1 PUF domain R4-SPC (Q14671 828-1176 N971S/H972P/Q975C): as the sequence (Q14671 828-1176 C935E/R936W/Q939G) above, with E108C, W109R, G112Q, N144S, H145P, Q148C counted along it
Sequence of PUM1 PUF domain R2-RKG (Q14671 828-1176 N899R/Y900K/Q903G): as the sequence (Q14671 828-1176 C935E/R936W/Q939G) above, with N72R, Y73K, Q76G, E108C, W109R, G112Q counted along it
Sequence of PUM1 PUF domain R5-GNW (Q14671 828-1176 C1007G/R1008N/Q1011W): as the sequence (Q14671 828-1176 C935E/R936W/Q939G) above, with E108C, W109R, G112Q, C180G, R181N, Q184W counted along it
Sequence of PUM1 PUF domain R5-FNG (Q14671 828-1176 C1007F/R1008N/Q1011G): as the sequence (Q14671 828-1176 C935E/R936W/Q939G) above, with E108C, W109R, G112Q, C180F, R181N, Q184G counted along it
Sequence of PUM1 PUF domain R3-VWS (Q14671 828-1176 C935V/R936W/Q939S): as the sequence (Q14671 828-1176 C935E/R936W/Q939G) above, with E108V, G112S counted along it

GGCUAGAACUAGUGGAUCCCCCGGCGCCCGGCGGCUCGAGCCCGGGUAAGUGUACAUAGUCUGCAUGCCGCCGGGCGCCAUGCCUGCAGGUCGACUCUAGAAAACAUG
binding signal (PUM1 PUF domain R4-SPS): 1.66 log2 enrichment (interaction score)

GGCUAGAACUAGUGGAUCCCCCGGCGCCCGGCGGCUCGAGCCCGGGUAAGUGUAAAUAGUCUGCAUGCCGCCGGGCGCCAUGCCUGCAGGUCGACUCUAGAAAACAUG
binding signal (PUM1 PUF domain R3-VWS): 2.46 log2 enrichment (interaction score) | binding signal (PUM1 PUF domain R3-EWG): 3.61 log2 enrichment (interaction score) | binding signal (PUM1 PUF domain R4-SPC): 3.42 log2 enrichment (interaction score) | binding signal (PUM1 PUF domain R4-SPS): 3.74 log2 enrichment (interaction score) | binding signal (PUM1 PUF domain R5-KYY): 1.63 log2 enrichment (interaction score)

GGCUAGAACUAGUGGAUCCCCCGGCGCCCGGCGGCUCGAGCCCGGGUAAGUGUAUAUAGUCUGCAUGCCGCCGGGCGCCAUGCCUGCAGGUCGACUCUAGAAAACAUG
binding signal (PUM1 PUF domain R4-SPC): 2.92 log2 enrichment (interaction score) | binding signal (PUM1 PUF domain R4-SPS): 2.82 log2 enrichment (interaction score)

GGCUAGAACUAGUGGAUCCCCCGGCGCCCGGCGGCUCGAGCCCGGGUAAGUGUAAAAAGUCUGCAUGCCGCCGGGCGCCAUGCCUGCAGGUCGACUCUAGAAAACAUG
binding signal (PUM1 PUF domain R2-AWW): 7.76 log2 enrichment (interaction score)

GGCUAGAACUAGUGGAUCCCCCGGCGCCCGGCGGCUCGAGCCCGGGUAAGUGUCAAUAGUCUGCAUGCCGCCGGGCGCCAUGCCUGCAGGUCGACUCUAGAAAACAUG
binding signal (PUM1 PUF domain R5-KYY): 3.07 log2 enrichment (interaction score)

GGCUAGAACUAGUGGAUCCCCCGGCGCCCGGCGGCUCGAGCCCGGGUAAGUGUAAUUAGUCUGCAUGCCGCCGGGCGCCAUGCCUGCAGGUCGACUCUAGAAAACAUG
binding signal (PUM1 PUF domain R3-EWG): 3.95 log2 enrichment (interaction score)

GGCUAGAACUAGUGGAUCCCCCGGCGCCCGGCGGCUCGAGCCCGGGUAAGUCUAAAUAGUCUGCAUGCCGCCGGGCGCCAUGCCUGCAGGUCGACUCUAGAAAACAUG
binding signal (PUM1 PUF domain R7-RRF): 3.82 log2 enrichment (interaction score)

GGCUAGAACUAGUGGAUCCCCCGGCGCCCGGCGGCUCGAGCCCGGGUAAGUGUAAGUAGUCUGCAUGCCGCCGGGCGCCAUGCCUGCAGGUCGACUCUAGAAAACAUG
binding signal (PUM1 PUF domain R3-EWG): 4.81 log2 enrichment (interaction score)

GGCUAGAACUAGUGGAUCCCCCGGCGCCCGGCGGCUCGAGCCCGGGUAAGUUUAAAUAGUCUGCAUGCCGCCGGGCGCCAUGCCUGCAGGUCGACUCUAGAAAACAUG
binding signal (PUM1 PUF domain R7-RRF): 4.42 log2 enrichment (interaction score)

GGCUAGAACUAGUGGAUCCCCCGGCGCCCGGCGGCUCGAGCCCGGGUAAGUGUAAAGAGUCUGCAUGCCGCCGGGCGCCAUGCCUGCAGGUCGACUCUAGAAAACAUG
binding signal (PUM1 PUF domain R2-RKG): 4.62 log2 enrichment (interaction score) | binding signal (PUM1 PUF domain R2-AWW): 0.42 log2 enrichment (interaction score)

GGCUAGAACUAGUGGAUCCCCCGGCGCCCGGCGGCUCGAGCCCGGGUAAGUGUUAAUAGUCUGCAUGCCGCCGGGCGCCAUGCCUGCAGGUCGACUCUAGAAAACAUG
binding signal (PUM1 PUF domain R5-FNG): 3.1 log2 enrichment (interaction score) | binding signal (PUM1 PUF domain R5-GNW): 3.72 log2 enrichment (interaction score) | binding signal (PUM1 PUF domain R5-KYY): 2.56 log2 enrichment (interaction score)

Reference: publication PMC8384837, “Expanding the binding specificity for RNA recognition by a PUF domain”
